A selection: hits, their analogues and other compounds. The true share with any hit is near 3.1%.
Casp6 inh: human caspase-6 inhibitors, primary screen, biochemical, VEID-R110 fluorescence, single point, set 2 | purified caspase-6, Z-VEID-R110 cleavage fluorescence | inhibition, % at 12.5 µM | actives 0.53% (n = 350,000) | AID 686996, 2013;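 active = mean inhibition across replicates at least about 35%, with every replicate also reaching that limit, limit read from the data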
FGF22 binding: binders of human FGF22 protein, primary screen, FGF22 synaptogenesis inhibitor project, biophysical, thermal shift, single point; Fibroblast growth factor 22 (Homo sapiens), Q9HCT0; recombinant FGF22 thermal shift, SYPRO orange fluorescence; percent of sucrose octasulfate shift, DMSO zero; activity (Tm shift, normalised), % at 9.99 µM; actives 1.5% (n = 340,000); AID 651658, 2012;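 active = mean Tm shift, scaled 0 neutral to 100 positive control, at about 1.3% or above, every replicate too, limit read from the data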
ERAP1 inh: human ERAP1 aminopeptidase inhibitors, primary screen, biochemical, single point, plate reader; Endoplasmic reticulum aminopeptidase 1 (Homo sapiens), Q9NZ08; recombinant ERAP1, Leu-AMC fluorescence, 60 min; inhibition, % at 10.7 µM; actives 0.15% (n = 340,000); AID 652197, 2013;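 active = mean replicate inhibition of at least 30%, or all replicates individually reaching that 30% level; inactive = mean below 30% and not every replicate reaching it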
SIRT5 block: SIRT5 desuccinylase inhibitors, primary screen, biochemical, fluorescence imaging, single point, set 5. NAD-dependent protein deacylase sirtuin-5, mitochondrial (Homo sapiens), Q9NXA8. Purified SirT5, succinyl-peptide AMC, trypsin-coupled fluorescence. inhibition, % at 15 µM. actives 1.1% (n = 330,000). AID 652115, 2013; in the data active = inhibition above about 15%
Numbers stand for hits.

What do the screens show for `Cc1ccc(-c2nn(CCC(=O)O)cc2/C=C\C(=O)c2ccc(Br)cc2)cc1`?
Casp6 inh: inactive; FGF22 binding: 15; ERAP1 inh: inactive; SIRT5 block: inactive

How did O=c1[nH]c(=S)[nH]c2scc(-c3ccc(Br)cc3)c12 do in these assays?
Casp6 inh: inactive; FGF22 binding: inactive; SIRT5 block: inactive

What do the screens show for `CC(=O)Nc1nc(C(=O)O)cs1`?
Casp6 inh: inactive; FGF22 binding: 43; ERAP1 inh: inactive; SIRT5 block: inactive

What do the screens show for `COc1ccc2cc(CN(CC3CCCO3)C(=S)Nc3ccccc3)c(=O)[nH]c2c1` (stereo not given)?
Casp6 inh: inactive; FGF22 binding: inactive; ERAP1 inh: inactive; SIRT5 block: inactive

What do the screens show for `COc1ccc(S(=O)(=O)Nc2ccc3c(c2)C(=O)N([C@@H](C)CO)C[C@@H](C)[C@@H](CN(C)Cc2ccc(Oc4ccccc4)cc2)O3)cc1`?
Casp6 inh: inactive; FGF22 binding: inactive; ERAP1 inh: inactive; SIRT5 block: 35

How did CCOC(=O)N1CCN(C(=O)COc2ccccc2[N+](=O)[O-])CC1 do in these assays?
Casp6 inh: inactive; FGF22 binding: inactive; ERAP1 inh: inactive; SIRT5 block: inactive

What do the screens show for `CC(C)CC#Cc1cnc2c(c1)C(=O)N([C@@H](C)CO)C[C@@H](C)[C@H](CN(C)Cc1cncnc1)O2`?
Casp6 inh: inactive; FGF22 binding: inactive; ERAP1 inh: inactive; SIRT5 block: inactive

Results for COc1ccc2ccccc2c1/C=N/NC(=O)c1nnn(-c2nonc2N)c1C(C)C ?
Casp6 inh: inactive; FGF22 binding: inactive; ERAP1 inh: inactive; SIRT5 block: 28.3

How did Cc1cccc(S(=O)(=O)N2C[C@H]3[C@@H](c4ccccc42)[C@@H](CO)N3CC2CCCC2)c1 do in these assays?
Casp6 inh: inactive; FGF22 binding: inactive; ERAP1 inh: inactive; SIRT5 block: 15

What do the screens show for `Cc1cc(C)nc(N2CCN(S(=O)(=O)c3ccc(F)cc3)CC2)n1`?
Casp6 inh: 38; FGF22 binding: inactive; ERAP1 inh: inactive; SIRT5 block: inactive

Results for CCc1ccc(NC(=O)C(C)Sc2nc(-c3ccco3)c(C#N)c(=O)[nH]2)cc1 (stereo not given) ?
Casp6 inh: 46.0; FGF22 binding: inactive; ERAP1 inh: inactive; SIRT5 block: inactive

What do the screens show for `C[C@H](CO)N1C[C@H](C)[C@H](CN(C)Cc2ccc(Cl)c(Cl)c2)OCCCC[C@H](C)Oc2ccc(NS(C)(=O)=O)cc2C1=O`?
Casp6 inh: inactive; ERAP1 inh: inactive; SIRT5 block: inactive

Results for O=C(Oc1ccc(F)c(F)c1)c1ccc2c(=O)n3c(nc2c1)CCC3 ?
Casp6 inh: inactive; FGF22 binding: inactive; ERAP1 inh: inactive; SIRT5 block: inactive

Results for C[C@@H]1CN([C@@H](C)CO)C(=O)c2cc(NS(=O)(=O)c3ccc(Cl)cc3)ccc2O[C@@H](C)CCCCO[C@@H]1CN(C)Cc1ccc(C(=O)O)cc1 ?
Casp6 inh: inactive; FGF22 binding: inactive; ERAP1 inh: inactive; SIRT5 block: inactive

What do the screens show for `CCCCN(CC)CCCNC(=O)CC1Oc2ccccc2NC1=O` (stereo not given)?
Casp6 inh: inactive; FGF22 binding: inactive; ERAP1 inh: inactive; SIRT5 block: 17

How did Cc1ccc[n+](CC(=O)c2ccc(NC(=O)c3ccccc3)cc2)c1 do in these assays?
Casp6 inh: inactive; FGF22 binding: 44; ERAP1 inh: inactive; SIRT5 block: inactive

Results for C[C@@H]1CCCCO[C@H](CN(C)C(=O)Cc2ccccc2)[C@@H](C)CN([C@H](C)CO)C(=O)c2cc(NS(=O)(=O)c3cn(C)cn3)ccc2O1 ?
Casp6 inh: inactive; FGF22 binding: inactive; ERAP1 inh: inactive; SIRT5 block: 24

What do the screens show for `C[C@H](CO)N1C[C@H](C)[C@H](CN(C)C(=O)Nc2ccc(C(F)(F)F)cc2)OCCCC[C@H](C)Oc2ccc(NC(=O)Nc3ccc4c(c3)OCO4)cc2C1=O`?
Casp6 inh: inactive; FGF22 binding: inactive; ERAP1 inh: inactive; SIRT5 block: 15

How did O=C(Cc1ccccc1)N1CCN=C1SCc1cccc([N+](=O)[O-])c1 do in these assays?
Casp6 inh: inactive; FGF22 binding: 43.0; ERAP1 inh: inactive; SIRT5 block: inactive

Results for CNc1ccc2nnc(C(F)(F)C(F)(F)C(F)(F)F)n2n1 ?
Casp6 inh: inactive; FGF22 binding: 43; ERAP1 inh: inactive; SIRT5 block: inactive

What do the screens show for `CCOc1ccc(Nc2nc(Cc3nnc(SCC(=O)NCC4CCCO4)n3C)cs2)cc1` (stereo not given)?
Casp6 inh: 36.8; FGF22 binding: inactive; ERAP1 inh: inactive; SIRT5 block: inactive

What do the screens show for `C[C@H](CO)N1C[C@H](C)[C@H](CN(C)Cc2ccc(C(=O)Nc3ccccc3N)cc2)Oc2ccc(NC(=O)Cc3cn(C)c4ccccc34)cc2C1=O`?
Casp6 inh: inactive; FGF22 binding: inactive; ERAP1 inh: inactive; SIRT5 block: 23

What do the screens show for `CCCCNC(=O)N1CCN(Cc2ccc(F)cc2)CC1`?
Casp6 inh: inactive; FGF22 binding: inactive; ERAP1 inh: inactive; SIRT5 block: 20.2

How did C[C@@H]1CN([C@H](C)CO)C(=O)c2cccc(NC(=O)c3nc4ccccc4s3)c2O[C@@H]1CN(C)Cc1ccc(C(F)(F)F)cc1 do in these assays?
Casp6 inh: inactive; FGF22 binding: inactive; ERAP1 inh: inactive; SIRT5 block: 25

How did COC(=O)c1c(C)oc2c1cc(NS(=O)(=O)c1ccc(C(=O)O)cc1)c1ccccc12 do in these assays?
Casp6 inh: 42; FGF22 binding: inactive; ERAP1 inh: inactive; SIRT5 block: inactive

What do the screens show for `Cc1ccc([N+](=O)[O-])cc1CN1CCN(c2ncc(Cc3ccccc3)cn2)CC1`?
Casp6 inh: inactive; FGF22 binding: 43.2; ERAP1 inh: inactive

How did CCN(CC(=O)Nc1c(F)cccc1F)C(=O)c1ccc2ccccc2n1 do in these assays?
Casp6 inh: inactive; FGF22 binding: inactive; ERAP1 inh: inactive; SIRT5 block: inactive

Results for O=C(C[C@@H]1C[C@@H]2c3cc(NC(=O)CC4CC4)ccc3O[C@@H]2[C@@H](CO)O1)NCc1cccc(F)c1 ?
Casp6 inh: inactive; FGF22 binding: inactive; ERAP1 inh: inactive; SIRT5 block: inactive

Results for O=C(Nc1c2c(nc3ccccc13)CCCC2)c1ccccc1F ?
Casp6 inh: inactive; FGF22 binding: inactive; ERAP1 inh: inactive; SIRT5 block: inactive

Results for Cc1cccc(NC(=O)C(=O)NCCCN2CCOCC2)c1 ?
Casp6 inh: inactive; FGF22 binding: 43; ERAP1 inh: inactive; SIRT5 block: inactive
